Assay results as given in PubChem BioAssay (NCATS).
Results filed as inconclusive are left out. The source made the active and inactive calls. Unless noted, calls follow the shape of the dose curve; as a rule, active = well fitted curve in the direction sought with a large enough effect; inconclusive = small, poorly fitted or top-dose-only effect, or another doubt; inactive = no such curve, though single readings can be large; an effect the other way counts as inactive or inconclusive.

Columns and labels:
[1] = Primary qHTS for inhibitors of nuclear receptor binding SET domain protein 2 (NSD2) in an isogenic RCH-ACV NSD2 p.E1099K mutant (9B) (AID 1645876); also: nearly all actives have a fitted effect of over 70% in size; also: potency is read from the fitted curve at half-maximal effect
[2] = Cytometric Cell-Based qHTS for Inhibitors of the mTORC1 Signaling Pathway in MEF (Tsc2-/-, p53-/-) Cells (AID 2660);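 also: percent of cells above a phospho-rpS6 to PI ratio cutoff in each well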
Method in brief: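 Percent of cells positive for normalized phospho-S6 staining is reported, with the cutoff set from rapamycin (7.5 nM) versus DMSO wells. Tsc2-/-, p53-/- MEFs received compound for 24 hrs.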

[3] = High Content Imaging Cell-Based qHTS for Inhibitors of the mTORC1 Signaling Pathway in MEF (Tsc2-/-, p53-/-) Cells (AID 2666); details: at 38.3 µM (top of the series);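 also: percent of cells scored positive for phospho-rpS6 Ser235/236 immunostaining by imaging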
Method in brief: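 Phospho-rpS6 (Ser235/236) immunofluorescence, normalized and scored as % positive cells using rapamycin and DMSO controls, was read in empty-vector Tsc2-/-, p53-/- MEFs after 24 h compound exposure at 37 C; propidium iodide counted cells.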

[4] = biological target: DNA polymerase III PolC-type (Bacillus subtilis (strain 168)) (UniProt P13267); assay: qHTS Validation Assay for the Inhibitors of DNA Replication in Gram-Positive Bacteria (AID 485295);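 also: PicoGreen fluorescence of double-stranded DNA made on primed circular M13 template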
DNA polymerase III PolC-type (Bacillus subtilis (strain 168)), sequence (P13267 whole entry, looked up): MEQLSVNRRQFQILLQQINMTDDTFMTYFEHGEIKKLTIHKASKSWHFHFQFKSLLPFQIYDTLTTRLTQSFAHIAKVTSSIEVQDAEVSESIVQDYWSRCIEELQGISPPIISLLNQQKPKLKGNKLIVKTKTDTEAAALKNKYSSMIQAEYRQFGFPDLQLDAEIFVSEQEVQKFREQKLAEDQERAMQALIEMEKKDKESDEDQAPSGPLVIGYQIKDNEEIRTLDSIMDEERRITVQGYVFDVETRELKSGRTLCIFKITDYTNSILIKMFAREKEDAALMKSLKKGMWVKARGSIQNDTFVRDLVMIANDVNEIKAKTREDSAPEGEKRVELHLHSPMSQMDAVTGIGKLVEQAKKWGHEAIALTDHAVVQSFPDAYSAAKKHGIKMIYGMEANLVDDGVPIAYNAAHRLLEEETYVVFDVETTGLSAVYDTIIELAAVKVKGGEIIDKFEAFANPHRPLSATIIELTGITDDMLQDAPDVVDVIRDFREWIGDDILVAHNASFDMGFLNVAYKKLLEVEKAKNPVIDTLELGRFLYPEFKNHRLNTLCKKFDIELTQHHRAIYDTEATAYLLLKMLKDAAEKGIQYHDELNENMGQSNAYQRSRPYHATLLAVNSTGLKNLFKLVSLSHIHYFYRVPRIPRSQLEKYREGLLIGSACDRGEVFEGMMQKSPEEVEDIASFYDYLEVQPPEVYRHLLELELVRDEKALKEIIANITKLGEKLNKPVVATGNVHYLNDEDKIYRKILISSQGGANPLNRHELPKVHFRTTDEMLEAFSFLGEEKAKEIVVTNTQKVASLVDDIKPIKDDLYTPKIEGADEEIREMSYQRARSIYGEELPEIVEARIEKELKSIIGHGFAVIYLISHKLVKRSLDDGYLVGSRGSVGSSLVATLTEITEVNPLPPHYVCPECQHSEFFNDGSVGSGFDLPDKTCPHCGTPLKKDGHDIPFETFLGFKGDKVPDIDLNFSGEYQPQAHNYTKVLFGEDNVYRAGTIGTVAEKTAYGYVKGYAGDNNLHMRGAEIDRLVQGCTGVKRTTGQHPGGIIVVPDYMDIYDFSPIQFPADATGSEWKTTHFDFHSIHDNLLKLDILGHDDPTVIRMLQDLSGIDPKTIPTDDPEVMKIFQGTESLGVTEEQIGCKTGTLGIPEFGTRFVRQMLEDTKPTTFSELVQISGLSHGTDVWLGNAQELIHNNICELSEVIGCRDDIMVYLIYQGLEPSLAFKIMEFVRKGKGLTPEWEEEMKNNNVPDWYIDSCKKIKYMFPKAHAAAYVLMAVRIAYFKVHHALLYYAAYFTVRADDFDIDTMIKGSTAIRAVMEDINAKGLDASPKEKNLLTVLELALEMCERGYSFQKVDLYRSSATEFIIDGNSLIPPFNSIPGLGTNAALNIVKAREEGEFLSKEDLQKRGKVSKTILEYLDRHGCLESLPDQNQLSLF
Method in brief: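 Reconstituted B. subtilis holoenzyme (Pol III, beta clamp, SSB, primase) was preincubated with compound at room temperature, then given single-stranded circular M13Gori plus dNTPs and NTPs. EDTA-containing PicoGreen stopped the reaction, and dsDNA product was read by fluorescence.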

[5] = biological target: Thioredoxin reductase 1, cytoplasmic (Rattus norvegicus) (UniProt O89049); assay: qHTS Assay for Substrates of Mammalian Selenoprotein Thioredoxin Reductase 1 (TrxR1) (AID 488772);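 also: NADPH fluorescence in the first read after selenite addition and not the 8 min delta; a drop in NADPH fluorescence below the no-compound background marks a TrxR1 substrate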
Thioredoxin reductase 1, cytoplasmic (Rattus norvegicus), sequence (O89049 whole entry, looked up): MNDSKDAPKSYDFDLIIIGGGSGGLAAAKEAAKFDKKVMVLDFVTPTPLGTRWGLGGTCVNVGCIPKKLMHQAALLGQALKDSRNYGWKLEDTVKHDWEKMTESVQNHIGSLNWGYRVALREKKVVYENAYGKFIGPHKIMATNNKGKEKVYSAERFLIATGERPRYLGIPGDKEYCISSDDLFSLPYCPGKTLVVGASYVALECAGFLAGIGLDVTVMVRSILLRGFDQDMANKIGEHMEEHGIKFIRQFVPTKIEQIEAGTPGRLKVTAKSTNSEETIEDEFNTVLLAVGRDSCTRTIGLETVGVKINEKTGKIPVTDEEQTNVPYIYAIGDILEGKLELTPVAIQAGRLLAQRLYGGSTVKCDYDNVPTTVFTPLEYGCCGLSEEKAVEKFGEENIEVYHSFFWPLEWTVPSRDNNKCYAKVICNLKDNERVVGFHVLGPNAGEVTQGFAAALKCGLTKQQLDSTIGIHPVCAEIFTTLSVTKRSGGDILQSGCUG
Method in brief: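 Quantitative HTS in Tris-HCl buffer at pH 7.5 with EDTA and Tween-20, using rat TrxR1, 400 uM NADPH and 400 uM selenite (final). A fall in initial NADPH fluorescence relative to background marked substrate behaviour.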

[6] = biological target: Chromobox protein homolog 1 (Homo sapiens) (UniProt P83916); assay: qHTS Validation Assay for Inhibitors of HP1-beta Chromodomain Interactions with Methylated Histone Tails (AID 488953); also: nearly all actives have a fitted effect of over 50% in size; also: potency is read from the fitted curve at half-maximal effect
Chromobox protein homolog 1 (Homo sapiens), sequence (P83916 whole entry, looked up): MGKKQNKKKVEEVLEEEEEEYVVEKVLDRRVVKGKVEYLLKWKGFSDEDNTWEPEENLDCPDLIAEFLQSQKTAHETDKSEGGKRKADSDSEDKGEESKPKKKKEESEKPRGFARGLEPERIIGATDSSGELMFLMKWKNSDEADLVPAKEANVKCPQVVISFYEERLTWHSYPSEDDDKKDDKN
Method in brief: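 50 nM HP1-beta + 50 nM biotin-H3(1-18)K9me3, PBS pH 7.4, 0.01% Tween-20, 30 min RT; compound added, 30 min RT; AlphaScreen beads 10 ug/mL final, 30 min dark; luminescence read.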

[7] = biological target: D(1A) dopamine receptor (Homo sapiens) (UniProt P21728); assay: HTS Assay for Allosteric Agonists of the Human D1 Dopamine Receptor: Primary Screen for Agonists (AID 488981)
D(1A) dopamine receptor (Homo sapiens), sequence (P21728 whole entry, looked up): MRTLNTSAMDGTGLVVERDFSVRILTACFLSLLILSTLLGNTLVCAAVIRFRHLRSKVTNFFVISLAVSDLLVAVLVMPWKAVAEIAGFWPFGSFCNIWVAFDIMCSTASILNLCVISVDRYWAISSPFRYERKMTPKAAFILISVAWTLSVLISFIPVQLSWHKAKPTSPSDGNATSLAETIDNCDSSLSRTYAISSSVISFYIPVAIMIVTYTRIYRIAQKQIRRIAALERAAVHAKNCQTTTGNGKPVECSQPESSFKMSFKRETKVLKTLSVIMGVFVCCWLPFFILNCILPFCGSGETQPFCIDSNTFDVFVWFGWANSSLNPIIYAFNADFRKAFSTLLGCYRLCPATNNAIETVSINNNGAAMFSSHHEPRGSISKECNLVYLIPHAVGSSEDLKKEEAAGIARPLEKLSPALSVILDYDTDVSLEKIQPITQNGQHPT
Method in brief: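 Tetracycline-induced HEK293 Trex D1 cells with forced coupling to calcium, loaded with no-wash calcium dye; kinetic fluorescence read 180 s after compound addition for agonism, then a further 180 s after an EC20 dopamine challenge for potentiation.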

[8] = biological target: Glucagon-like peptide 1 receptor (Homo sapiens) (UniProt P43220); assay: qHTS of GLP-1 Receptor Agonists: LOPAC Validation (AID 624148);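 also: higher luminescence signal means agonism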
Glucagon-like peptide 1 receptor (Homo sapiens), sequence (P43220 whole entry, looked up): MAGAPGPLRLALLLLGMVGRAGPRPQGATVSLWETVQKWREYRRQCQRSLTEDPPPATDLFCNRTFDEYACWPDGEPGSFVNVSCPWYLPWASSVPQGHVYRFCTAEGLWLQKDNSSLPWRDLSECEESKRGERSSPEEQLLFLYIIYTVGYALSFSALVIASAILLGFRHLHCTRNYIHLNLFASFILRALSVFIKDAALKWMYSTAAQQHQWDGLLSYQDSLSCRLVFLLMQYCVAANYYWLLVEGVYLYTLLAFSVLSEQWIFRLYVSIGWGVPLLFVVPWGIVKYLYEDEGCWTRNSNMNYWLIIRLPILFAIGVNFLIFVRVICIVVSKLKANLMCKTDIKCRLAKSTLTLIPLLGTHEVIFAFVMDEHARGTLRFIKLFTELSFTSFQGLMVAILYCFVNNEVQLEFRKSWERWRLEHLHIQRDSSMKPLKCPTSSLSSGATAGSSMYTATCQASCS
Method in brief: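 HEK293 cells stably co-expressing GLP-1R and a cAMP-responsive luciferase reporter, plated 12 hours before compound, then incubated 4-6 hr at 37 deg C. Luminescence read 12 min after detection reagent.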

[9] = qHTS of Nrf2 Activators: LOPAC Validation (AID 624149)
Method in brief: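 Luminescence read-out of ARE-luciferase activation: AREc32_Fluc cells treated with compounds for 24 hr at 37 deg C, then lysed with Steady-Glo for 30 min at room temperature before reading.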

[10] = HTS Assay for Allosteric Antagonists of the Human D2 Dopamine Receptor: Hit Validation in HTRF (AID 624455);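 also: stable D1 dopamine receptor cell line scored for blocking the D1 response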
Method in brief: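 First, antagonism was screened by calcium flux in a force-coupled, inducible Hek293 Trex D2 line challenged with EC80 dopamine. Hits then went into an HTRF assay in cells stably expressing D1, testing inhibition of the D1 response.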

[11] = biological target: T1, Hexokinase-4 (Homo sapiens) + Glucokinase regulatory protein (Homo sapiens) (UniProt P35557+Q14397); assay: qHTS assay for inhibitors of recombinant human GCK-GKRP interaction: Diaphorase-coupled assay (AID 743205)
Method in brief: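 GST-GCK (10 nM) with FLAG-GKRP (10 nM), 5 mM glucose and 0.4 mM ATP in pH 7.6 Hepes; compounds preincubated 20 min with substrate. G6PDH/diaphorase coupling converts resazurin to resorufin, read kinetically (ex 525/em 590 nm) for 30 min.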

[12] = biological target: T1, Hexokinase-4 (Homo sapiens) + Glucokinase regulatory protein (Homo sapiens); assay: qHTS assay for inhibitors of recombinant human GCK-GKRP interaction: ADP-Glo assay (AID 743206)
Method in brief: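 GST-GCK and FLAG-GKRP (15 nM each in the dispensed mix, with 2 uM S6P) react with 0.4 mM ATP and 5 mM glucose (final) in Hepes pH 7.6 for 60 min at room temperature. ADP is measured by ADP-Glo luminescence.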

[13] = Natriuretic polypeptide receptor (hNpr1) antagonism - Pilot counterscreen GloSensor control cell line (AID 1347045; calls by dose curve; also: potency is read from the fitted curve at half-maximal effect)
Method in brief: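 Luminescence was read before and 20 min after adding 50 uM SNP, which stimulates soluble guanylyl cyclase. The HEK293 cells expressing the GloSensor cGMP sensor had been preloaded with 2% reagent for 2 h and treated with compound.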

[14] = biological target: T2, Tyrosine-protein phosphatase non-receptor type substrate 1 (Homo sapiens) + Leukocyte surface antigen CD47 (Homo sapiens) (UniProt P78324+Q08722); assay: CD47-SIRPalpha protein protein interaction - LANCE assay qHTS validation (AID 1347057; active = well fitted curve in the direction sought with a large enough effect in the signal ratio, with a control signal flat, not every such curve was filed as active; the % refers to the signal ratio)
T2 sequence (P78324 whole entry, looked up): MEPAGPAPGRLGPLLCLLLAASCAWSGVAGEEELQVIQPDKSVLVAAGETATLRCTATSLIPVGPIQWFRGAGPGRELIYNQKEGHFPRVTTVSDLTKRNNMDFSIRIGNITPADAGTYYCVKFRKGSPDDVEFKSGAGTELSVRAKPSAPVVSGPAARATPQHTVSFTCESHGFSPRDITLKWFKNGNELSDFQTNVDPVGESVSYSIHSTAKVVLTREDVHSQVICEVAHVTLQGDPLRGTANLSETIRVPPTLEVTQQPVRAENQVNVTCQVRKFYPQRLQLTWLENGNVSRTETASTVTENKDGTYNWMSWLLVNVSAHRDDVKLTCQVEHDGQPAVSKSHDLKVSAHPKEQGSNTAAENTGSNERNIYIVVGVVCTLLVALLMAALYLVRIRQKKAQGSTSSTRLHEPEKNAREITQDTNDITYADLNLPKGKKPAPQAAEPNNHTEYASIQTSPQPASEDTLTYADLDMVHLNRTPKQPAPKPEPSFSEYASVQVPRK
T2 sequence (Q08722 whole entry, looked up): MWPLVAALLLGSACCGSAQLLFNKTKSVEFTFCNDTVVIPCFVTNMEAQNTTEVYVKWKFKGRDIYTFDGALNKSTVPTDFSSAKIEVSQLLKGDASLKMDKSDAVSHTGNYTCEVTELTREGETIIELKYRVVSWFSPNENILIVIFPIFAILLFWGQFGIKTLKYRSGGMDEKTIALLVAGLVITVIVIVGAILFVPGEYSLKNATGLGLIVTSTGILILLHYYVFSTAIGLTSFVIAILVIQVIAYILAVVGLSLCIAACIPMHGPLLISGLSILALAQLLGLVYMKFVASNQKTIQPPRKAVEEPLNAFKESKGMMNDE
Method in brief: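 First, His-tagged CD47 and Eu-labelled anti-His antibody met the compound for 30 min; next, site-specifically biotinylated SIRPalpha was added for 30 min; finally streptavidin-APC was added before reading the TR-FRET ratio.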

[15] = biological target: T2, Tyrosine-protein phosphatase non-receptor type substrate 1 (Homo sapiens) + Leukocyte surface antigen CD47 (Homo sapiens); assay: CD47-SIRPalpha protein protein interaction - Alpha assay qHTS validation (AID 1347059);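 also: bead proximity luminescence from CD47 binding SIRPalpha after compound preincubation with SIRPalpha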
Method in brief: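 Biotinylated Avi-tagged SIRPalpha (25 nM) preincubated 30 min with compound, then His-tagged CD47 (12.5 nM) added 30 min; AlphaScreen with Ni-NTA acceptor and streptavidin donor beads. PBS pH 7.4, 0.05% IGEPAL, room temperature; 7-point titrations.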

[16] = qHTS for inhibitors of adenylyl cyclases using a fission yeast platform: a pilot screen against the NCATS LOPAC library (AID 1347410)
Method in brief: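 S. pombe CHP2027 (AC9-GNAS-PDE4D2) carrying a PKA-repressed fbp1-GFP reporter was exposed to LOPAC compounds (final up to 57 µM) for 18 h at 30C in the dark, in EMM with histidine, lysine and uracil; GFP gain-of-signal read by laser scanning cytometry.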

[17] = biological target: Papain (Carica papaya) (UniProt P00784); assay: Primary qHTS assay for inhibitors of the protease papain (AID 1645873);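 also: papain turnover of Z-FR-AMC read as the AMC fluorescence gain over 10 min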
Papain (Carica papaya), sequence (P00784 whole entry, looked up): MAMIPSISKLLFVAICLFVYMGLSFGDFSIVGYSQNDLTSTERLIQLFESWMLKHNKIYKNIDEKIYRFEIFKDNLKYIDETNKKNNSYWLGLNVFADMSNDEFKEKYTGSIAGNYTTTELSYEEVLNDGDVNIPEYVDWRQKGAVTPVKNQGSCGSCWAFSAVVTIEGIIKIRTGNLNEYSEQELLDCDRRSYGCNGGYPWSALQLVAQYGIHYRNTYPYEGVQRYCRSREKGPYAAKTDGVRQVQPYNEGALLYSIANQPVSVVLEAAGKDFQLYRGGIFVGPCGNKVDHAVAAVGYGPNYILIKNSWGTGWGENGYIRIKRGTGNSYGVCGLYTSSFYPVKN

[18] = biological target: Metallo-beta-lactamase type 2 (Klebsiella pneumoniae) (UniProt C7C422); assay: qHTS to identify inhibitors of the New Delhi Metallo-beta-lactamase (NDM): assay validation screen against the NCATS LOPAC Collection (AID 1794843);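 also: nitrocefin turnover by NDM-1 measured as 485 nm absorbance at plateau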
Metallo-beta-lactamase type 2 (Klebsiella pneumoniae), sequence (C7C422 whole entry, looked up): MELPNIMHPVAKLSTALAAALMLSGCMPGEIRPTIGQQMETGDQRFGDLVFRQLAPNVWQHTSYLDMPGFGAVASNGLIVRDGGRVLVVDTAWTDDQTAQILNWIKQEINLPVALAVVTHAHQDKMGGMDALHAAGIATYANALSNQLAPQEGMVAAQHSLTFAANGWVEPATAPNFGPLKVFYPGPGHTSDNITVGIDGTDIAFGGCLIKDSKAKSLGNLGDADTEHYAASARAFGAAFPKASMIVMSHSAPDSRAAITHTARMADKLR
Method in brief: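 Nitrocefin hydrolysis (50 uM substrate stock) by NDM-1, 2 nM final, was followed by 485 nm absorbance after compound preincubation; buffer was 50 mM HEPES pH 7.0, 1 uM ZnSO4, 0.01% Tween20.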

[19] = biological target: Phospholipid hydroperoxide glutathione peroxidase GPX4 (Homo sapiens) (UniProt P36969); assay: Primary qHTS Assay for Inhibitors of Recombinant Selenoprotein Glutathione Peroxidase 4 (GPX4) (AID 1845192); details: outcome: dose series up to 50 µM unless noted; also: nearly all actives have a fitted effect of over 65% in size
Phospholipid hydroperoxide glutathione peroxidase GPX4 (Homo sapiens), sequence (P36969 whole entry, looked up): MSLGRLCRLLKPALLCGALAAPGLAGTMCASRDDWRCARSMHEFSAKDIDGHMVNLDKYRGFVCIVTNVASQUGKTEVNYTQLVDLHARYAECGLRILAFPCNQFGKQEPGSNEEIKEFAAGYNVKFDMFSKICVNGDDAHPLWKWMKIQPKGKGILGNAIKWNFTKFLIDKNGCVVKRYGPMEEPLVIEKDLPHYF
Method in brief: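 GR-coupled assay: recombinant GPX4 preincubated 30 min with compound at room temperature; final 200 nM GPX4, 1 mM GSH, 0.5 mM cumene hydroperoxide, 0.5 mM NADPH, 100 nM GR, 0.01% BSA, pH 7.5 Tris. NADPH fluorescence (340/450 nm) read at 0 and 15 min.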

[20] = biological target: Flap endonuclease 1 (Homo sapiens) (UniProt P39748); assay: qHTS Validation Assay for the Inhibitors of Human Flap endonuclease 1 (FEN1) (AID 488816)
Method in brief: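 Human FEN1 (10 nM) preincubated 15 min at room temperature with compounds, then flap DNA substrate added at 50 nM final. Fluorescence read at 0 and 15 min; concentration-response fitted with four-parameter Hill equation.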

Measured: Potency

Cc1ccc(OCCSc2ncccn2)c(Br)c1
inactive: [1]

CC[N+](CC)(CC)CC
not listed: [1] | [20]
inactive: all other assays above

CN[C@@H]1C[C@H]2O[C@@](C)([C@@H]1OC)n1c3ccccc3c3c4c(c5c6ccccc6n2c5c31)C(=O)N[C@H]4O
active: [1] 0.0215 µM

Cc1cccc(/C=C/c2ccccc2)n1
not listed: [1] | [17]
inactive: all other assays above

COc1cc2ncnc(Sc3nnc(C)s3)c2cc1OC
active: [1] 2.91 µM

COc1cc(/C=C\c2ccc(O)cc2)cc(OC)c1
active: [1] 6.51 µM

O=Nc1c(-c2c(O)[nH]c3ccccc23)[nH]c2ccccc12
active: [6] 3.98 µM
not listed: [1] | [13] | [14] | [15]
inactive: all other assays above

S=C(Nc1ccccc1)Nc1nccs1
active: [13] 13.1 µM
not listed: [1] | [2] | [3] | [6]
inactive: all other assays above

CCc1ccc(/C=C2/SC(=S)NC2=O)cc1
active: [6] 12.6 µM
not listed: [5] | [13]
inactive: all other assays above

O=C(c1ccc(-c2ccc(Cl)cc2)o1)N(Cc1ccccn1)c1ccc(N2CCNCC2)cc1
active: [1] 13 µM

C1CCC(N=C(NC23CC4CC(CC(C4)C2)C3)N2CCOCC2)CC1
not listed: [1] | [12] | [14] | [15] | [16] | [17] | [18] | [19]
inactive: all other assays above
